Bioassay records (PubChem)
This is a sample that favours compounds with a hit; in the whole collection about 28% have one here.
CYP2C19 activ = increases human CYP2C19 enzyme activity; activation factor at 5 µM; recombinant CYP2C19, luciferin-H EGE luminescence; stronger effect = higher value; 0 = fully inhibited enzyme, 1 = untreated enzyme; 96,000 tested, under 10 active; P33261;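 active = activation factor of at least 2 at 5 µM in the primary screen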;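 also: 0 = wells with 2.5 mM tranylcypromine and 1 = vehicle-only wells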
CYP2C9 inh = blocks human cytochrome P450 2C9; CYP2C9 Supersomes, luciferin-H conversion, luminescence; inhibition, % at 5 µM; P11712; AID 777; actives 20% (n = 96,000);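 active = blocking of liver enzyme CYP2C9 beyond about 50% at 5 µM, limit read from the data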
Mac1 fbg inh = CD11b/CD18-fibrinogen binding inhibition. P05107+P11215. K562 CD11b/CD18 adhesion to fibrinogen, ATPlite luminescence; Mn2+ added to activate the integrin. inhibition, % at 10 µM. actives 0.54% (n = 93,000). AID 1497;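 active = primary inhibition of 50% or more at 10 µM, then 40% or more on retest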
Target sequence (P05107 whole entry, looked up, other chains not shown): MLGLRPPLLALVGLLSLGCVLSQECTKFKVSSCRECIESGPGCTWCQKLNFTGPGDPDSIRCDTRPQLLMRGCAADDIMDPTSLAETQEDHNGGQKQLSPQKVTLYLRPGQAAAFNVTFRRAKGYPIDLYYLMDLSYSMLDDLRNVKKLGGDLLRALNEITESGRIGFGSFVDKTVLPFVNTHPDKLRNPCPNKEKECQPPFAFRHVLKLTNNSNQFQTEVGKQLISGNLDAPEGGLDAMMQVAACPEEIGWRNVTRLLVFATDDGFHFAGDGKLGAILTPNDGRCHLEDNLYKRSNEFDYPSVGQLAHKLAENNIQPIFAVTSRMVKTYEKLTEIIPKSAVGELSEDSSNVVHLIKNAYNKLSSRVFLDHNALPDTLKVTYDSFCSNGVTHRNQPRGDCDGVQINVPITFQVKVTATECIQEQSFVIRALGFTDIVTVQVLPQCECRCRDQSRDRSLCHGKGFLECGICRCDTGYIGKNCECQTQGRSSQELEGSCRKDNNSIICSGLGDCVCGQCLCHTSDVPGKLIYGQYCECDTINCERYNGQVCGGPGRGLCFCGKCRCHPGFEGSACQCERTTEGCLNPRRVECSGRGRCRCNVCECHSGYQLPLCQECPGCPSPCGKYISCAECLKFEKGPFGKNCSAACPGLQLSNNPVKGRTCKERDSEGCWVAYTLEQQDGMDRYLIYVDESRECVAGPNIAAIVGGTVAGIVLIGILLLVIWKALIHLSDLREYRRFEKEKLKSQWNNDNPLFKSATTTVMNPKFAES
CYP2C9 activ = CYP2C9 (human) activation; actives 1.4% (n = 96,000); P11712; recombinant CYP2C9, luciferin-H conversion, luminescence; stronger effect = higher value; factor 1 = untreated enzyme, 0 = blocked; activation factor at 5 µM; AID 1024;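 active = activation factor of 2 or more for CYP2C9 at a 5 µM dose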;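 also: 0 = sulfaphenazole-blocked wells and 1 = vehicle-only wells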
CYP2C19 inhib = inhibitors of human CYP2C19; AID 778; actives 21% (n = 96,000); inhibition, % at 5 µM; P33261; CYP2C19 Supersomes, luciferin-H EGE luminescence, 30 min;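 active = CYP2C19 inhibition above a set limit at 5 µM in the primary screen, cut at about 50% in these data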;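 also: plate controls were negative control wells for no effect and 2.5 mM tranylcypromine positive control for full effect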
CD11b adhes enh = increases human CD11b/CD18 adhesion to fibrinogen; AID 1499; K562 CD11b/CD18 adhesion to fibrinogen, ATPlite luminescence; activation, % at 10 µM; actives 0.07% (n = 93,000); P05107+P11215;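 active = 10 µM primary screen giving 50% or more activity, confirmed by 40% or more on retest at that dose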
* hit, by the source's call; x = no result given.

SMILES	CYP2C19 activ	CYP2C9 inh	Mac1 fbg inh	CYP2C9 activ	CYP2C19 inhib	CD11b adhes enh
Cc1cc(Cl)ccc1NC(=S)NCc1ccccc1	0.2	19.8	-39.7	0.8	76.9*	1.6
O=C(O)COc1ccc(NC(=O)c2ccco2)cc1	0.9	-160.9	-0.3	2.6*	8.3	-2.0
CC1(C)CC(=O)C2=C(C1)OC(N)=C(C#N)C2c1cn(-c2ccccc2)nc1-c1ccc(F)cc1 (centres undefined)	x	x	-9.2	x	x	1.1
Cc1c(Cl)cccc1N1C(=O)c2ccccc2C1=O	0.8	-9.6	-3.3	1.1	15.2	0.7
O=C(NCc1nc2ccccc2[nH]1)c1cccc(S(=O)(=O)N2CCCC2)c1	1	39.3	9.0	0.6	4.4	0.4
Cc1ccc(S(=O)(=O)N2CCN(C(=O)CN3CCCCC3)C2)cc1	1	-7.5	-0.3	1.1	3.1	-0.8
Nc1cc(=O)[nH]c(SCc2nnc(-c3ccccc3)o2)n1	1.1	-2.9	-5.5	1	-12.1	-3.3
COc1ccc(S(=O)(=O)N(C)CC(=O)N2CCCCC2)cc1Cl	0.5	-67.5	-24.1	1.7	48.2	0.3
N=C1C(c2nc3ccccc3c(=O)[nH]2)=C(O)CN1CCc1ccccc1	0.4	60.4*	0.1	0.4	63.4*	-1.8
O=C(CNC(=O)c1ccco1)OCc1c(F)cccc1Cl	0.7	11.8	x	0.9	28.4	x
CCOC(=O)C1CCN(Cc2cnc(Oc3ccc(N)cc3)s2)CC1	0.6	62.5*	-0.4	0.4	44.9	-3.5
CC(=O)c1cccc(N(CC(=O)Nc2ccc(F)cc2F)S(C)(=O)=O)c1	0.2	10.9	-2.8	0.9	76.2*	-0.5
O=C(CCN1CCC(c2ccccc2)C1)c1cccs1 (centres undefined)	0.2	24.9	-4.3	0.8	78.2*	-2.2
Cc1nnc(N2C(=O)c3cccc4cccc(c34)C2=O)s1	1	-60.5	-13.7	1.6	-0.5	-5.1
CC1CN(c2nc3c(c(=O)n(C)c(=O)n3C)n2Cc2c(F)cccc2Cl)CC(C)O1 (centres undefined)	0.9	58.6*	-10.4	0.4	14.2	4.2
Cc1[nH]nc2c1C(c1ccsc1C)C(C#N)=C(N)O2 (centres undefined)	0.9	10.5	-26.6	0.9	12.2	-3.1
CC1CCN(c2ncnc3nc[nH]c23)CC1	1	5.8	6.8	0.9	-1.6	-3.7
COC(=O)c1[nH]c2c(c1C)C(=O)CC(c1ccc(C)cc1)C2 (centres undefined)	1	31.2	-7.3	0.7	0.7	31.1
N#C/C(=C(/O)CSc1ccccc1C(=O)O)c1nc2ccccc2s1	1.1	7.5	-11.1	0.9	-7.0	-4.7
CC(=O)c1cccc(NC(=O)N2CCCC2C(=O)NCc2ccc(C)cc2)c1 (centres undefined)	0.5	30.6	-45.8	0.7	47.6	-3.6
CCC(C)NC(=O)CS(=O)Cc1nc(-c2cccc(OC)c2)oc1C (centres undefined)	0.9	16.9	-6.1	0.8	14.2	-1.5
CC(C)COc1cc(=O)[nH]c(SCC(C)C)n1	1	11.1	-2.4	0.9	-1.3	3.2
COc1ccc(Cn2nnnc2C(c2cc(OC)ccc2OC)N2CCC(C(N)=O)CC2)cc1 (centres undefined)	0.6	4.5	-5.5	1	37.9	-2.1
CCc1cc2c(=O)nc3n(c2s1)Cc1ccccc1/C3=C(/O)c1ccc(F)cc1	1	13.6	4.0	0.9	-2.2	0.3
CC(C)CCNC(=O)C1CCCCN1S(=O)(=O)c1ccc(F)cc1 (centres undefined)	0.9	37.1	0.0	0.6	11.9	3.0
SMILES	CYP2C19 activ	CYP2C9 inh	Mac1 fbg inh	CYP2C9 activ	CYP2C19 inhib	CD11b adhes enh
COc1ccc(OC)c(C2C3=C(CCCC3=O)NC3=C2C(=O)CCC3)c1	1	-6.1	-3.1	1.1	2.1	-3.5
Cc1cc(C)c(C#N)c(SCC(=O)NC2CC2)n1	1	-27.2	13.0	1.3	2.7	0.4
CCOP(=O)(OCC)C(NCc1ccccc1)c1ccc(Br)cc1 (centres undefined)	0.5	13.8	-4.9	0.9	54.2*	-1.1
Cn1c(=O)[nH]c(=O)c2c1nc(N1CCNCC1)n2Cc1cccc2ccccc12	1.1	-18.9	-33.5	1.2	-13.7	3.2
CC1CCN(C(=O)CSc2nc3ccccc3c(=O)n2Cc2ccc3c(c2)OCO3)CC1	0.4	67.2*	x	0.3	62.0*	x
CCOC(=O)c1sc(NC(=O)CN2CCCC2)c(C(=O)OCC)c1C	1	16.1	-4.4	0.8	3.5	22.1
N#CC(c1ccc(Cl)cc1)c1ccc2c(C(F)(F)F)cc(C(F)(F)F)nc2n1 (centres undefined)	0.2	75.9*	88.2*	0.2	77.1*	-8.4
O=[N+]([O-])c1ccc(NC(=S)N/C(=N/CS(=O)(=O)c2ccccc2)c2ccccc2)cc1	0.7	57.8*	4.3	0.4	28.8	-2.3
Cn1c(C(=O)N(Cc2ccccc2)Cc2ccccn2)cc2sccc21	0.1	90.8*	-18.2	0.1	87.8*	-0.2
COC(=O)c1cccnc1-n1c(=O)c2cccnc2n(Cc2cccc(OC)c2)c1=O	0.2	43.1	-11.8	0.6	77.5*	2.4
CN1CCN(Cc2c(C#N)c3ccccc3n2C)CC1	0.5	-85.2	-5.9	1.9	48.0	-0.9
COc1ccc(C2CC(c3ccccc3)=NN2c2ccc(/C=N/NC(=O)c3ccncc3)cc2)cc1 (centres undefined)	0.8	55.9*	x	0.4	17.3	x
CCOc1ccc(N2C(=O)CC(NCCc3ccncc3)C2=O)cc1 (centres undefined)	0.5	35.1	-1.6	0.6	52.0*	2.5
CCN(CC)CCCNC(=O)C1c2ccccc2C(=O)N(C)C1c1ccc(OC)cc1 (centres undefined)	1.1	-2.3	2.2	1	-7.7	-5.1
CC(C)COCC1CC2(CC(C)C(=O)CC2=O)C(=O)O1 (centres undefined)	0.9	20.7	0.1	0.8	7.6	-3.9
COc1ccc(N2CCN(C(=O)CSc3nnc(-c4cccnc4)n3-c3ccccc3)CC2)cc1	0.8	7.5	-14.7	0.9	19.2	-5.1
CSc1ccccc1NC(=O)CN(C)S(=O)(=O)c1ccc(F)cc1	0.6	-265.0	-36.4	3.6*	40.7	0.4
[O-]/C(=C(\C(=S)Nc1cccc2ccccc12)[n+]1ccccc1)c1ccc2c(c1)OCCO2	1.1	3.9	51.8	1	-7.9	5.7
CCn1nc(C(=O)N2CCc3ccccc3C2)c2ccccc2c1=O	0.3	69.4*	5.0	0.3	65.5*	3.1
CCOC(=O)C1CCCN(C(=O)c2ccccc2NC(C)=O)C1 (centres undefined)	1	-4.5	-6.0	1	1.1	-0.3
